# Measured values from PubChem BioAssay (NCATS).
# Values joined by “and” are separate entries in the source; they are usually repeats but may differ in a detail not shown here. Equal values may be shown once. Results filed as inconclusive are left out. A call without a number means that no potency is given here. Active and inactive are the calls of the source. Unless noted, the call rests on the fitted dose curve; in most records, active means well fitted curve in the direction sought with a large enough effect; inconclusive means small, poorly fitted or top-dose-only effect, or another doubt; inactive means no such curve, though single readings can be large; an effect the other way counts as inactive or inconclusive.
# Tests used:
# [1] = qHTS to identify inhibitors of the type 1 interferon - major histocompatibility complex class I in skeletal muscle: primary screen against the NCATS Mechanism Interrogation Plate v5.0 (MIPE) Libary (AID 1347411); further: nearly all actives have a fitted effect of over 65% in size; further: potency means the concentration at half of the fitted maximal effect
# Procedure, shortened: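 Immortalized human C25cl48 myoblasts with HiBit knocked into endogenous HLA-B*08:01 were stimulated with 4.0 ng/ml IFN-beta and exposed to compounds (11-point 1:3 titration, top 46 uM final) for 24 hrs at 37 C; HiBiT lytic luminescence measured.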
# [2] = Primary qHTS for inhibitors of nuclear receptor binding SET domain protein 2 (NSD2) in an isogenic RCH-ACV NSD2 p.E1099K mutant (9B) (AID 1645876); further: nearly all actives have a fitted effect of over 70% in size; further: potency means the concentration at half of the fitted maximal effect
# [3] = Primary qHTS for inhibitors of nuclear receptor binding SET domain protein 2 (NSD2) in an RCH-ACV wild type WT cells (2C) (AID 1645877); further: nearly all actives have a fitted effect of over 70% in size; further: potency means the concentration at half of the fitted maximal effect
# [4] = molecular target: Glutathione peroxidase 1 (Homo sapiens) (UniProt P07203); assay: Primary qHTS Assay for Inhibitors of Recombinant Selenoprotein Glutathione Peroxidase 1 (GPX1) (AID 1845191); further: nearly all actives have a fitted effect of over 65% in size
# Sequence of Glutathione peroxidase 1 (Homo sapiens) (P07203 whole entry, looked up): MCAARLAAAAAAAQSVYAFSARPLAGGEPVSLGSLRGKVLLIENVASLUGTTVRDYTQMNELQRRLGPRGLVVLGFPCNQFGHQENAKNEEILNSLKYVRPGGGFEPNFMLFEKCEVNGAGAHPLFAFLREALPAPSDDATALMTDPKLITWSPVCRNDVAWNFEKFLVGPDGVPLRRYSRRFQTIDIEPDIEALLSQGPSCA
# Procedure, shortened: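 10 nM GPX1 + cpd, 30 min RT; start w/ 1 mM GSH, 0.5 mM cumene hydroperoxide, 0.5 mM NADPH, 100 nM GR, 0.01% BSA; buffer 50 mM Tris-HCl pH 7.5, 2 mM EDTA, 150 mM NaCl; Fl 340/450, 0 & 15 min.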
# [5] = molecular target: Phospholipid hydroperoxide glutathione peroxidase GPX4 (Homo sapiens) (UniProt P36969); assay: Primary qHTS Assay for Inhibitors of Recombinant Selenoprotein Glutathione Peroxidase 4 (GPX4) (AID 1845192); settings: outcome: dose series up to 50 µM unless noted; further: nearly all actives have a fitted effect of over 65% in size; further: potency means the concentration at half of the fitted maximal effect; on activity change, negative = inhibition: series mostly up to about 50 µM
# Sequence of Phospholipid hydroperoxide glutathione peroxidase GPX4 (Homo sapiens) (P36969 whole entry, looked up): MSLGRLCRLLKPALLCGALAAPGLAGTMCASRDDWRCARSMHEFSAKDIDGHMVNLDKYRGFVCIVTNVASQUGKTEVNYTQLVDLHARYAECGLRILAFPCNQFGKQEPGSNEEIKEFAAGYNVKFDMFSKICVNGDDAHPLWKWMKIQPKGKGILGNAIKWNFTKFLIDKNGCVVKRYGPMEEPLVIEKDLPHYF
# Procedure, shortened: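 NADPH consumption, followed by fluorescence at 340/450 nm between 0 and 15 min, reports GPX4 activity via coupled glutathione reductase (100 nM). Enzyme 200 nM was pre-exposed to compound 30 min; 0.5 mM cumene hydroperoxide and 1 mM GSH served as substrates.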
# [6] = qHTS drug screen for cell cycle checkpoint inhibitors in PARPi-resistant BRCA-mutant ovarian cancer cell lines. (AID 1963452; calls by dose curve; further: potency means the concentration at half of the fitted maximal effect); settings: PEO1/OlaR viability, CellTiter-Glo luminescence, 96 h; for Z-AUC: stronger effect = lower value
# Procedure, shortened: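 PEO1, PEO4 and PEO1/OlaR ovarian cancer cells, 600 per well, exposed 96 h at 37C to a dilution series. Viability read by CellTiter-Glo luminescence, normalized to DMSO and empty wells; activity summarized as Z-AUC.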
# [7] = NCATS anti-infectives library activity on HEK293 viability as a counter-qHTS vs the C. elegans viability qHTS (AID 1745854)
# Procedure, shortened: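 HEK293 cells, 1500 per well, exposed 24 hr at 37C in 5% CO2 to compounds in a 1:5 titration, up to 41.7 uM final. Viability read as CellTiter-Glo luminescence after 10 min at room temperature.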
# [8] = measured here: PEO1 parental Z-AUC
SMILES,Potency [1],Potency [2],Potency [3],Potency [4],Potency [5],Z-AUC [6],"Z-AUC [6, 8]",Z-AUC ([6]; measured here: PEO4 Z-AUC),Potency [7],"activity change, negative = inhibition [1]",outcome [2],outcome [3],outcome [4],outcome [5],Potency [6]
Cc1cc(C)cc(Oc2ccc(CNC(=O)[C@H](C)N)cc2C)c1,inactive,18.6 µM (active),18.6 µM (active),inactive,inactive,1.6 (inactive),1.04,1.3,–,–,–,–,–,–,–
COC(=O)C1=C(C)NC(c2ncc(F)cc2F)=N[C@H]1c1ccc(F)cc1Cl,20.8 µM (active),14.8 µM (active),13.2 µM (active),inactive,inactive,0.0263 (inactive),0.182,1.13,inactive,–,–,–,–,–,–
COc1cc(C)[nH]c(=O)c1CN1CCc2c(Cl)cc([C@H](OC)C3COC3)c(Cl)c2C1=O,inactive,inactive,inactive,inactive,inactive,1.05 (inactive),0.817,0.549,–,–,–,–,–,–,–
Cc1ccc(-c2ccc(C)cn2)nc1,inactive,inactive,inactive,–,inactive,1.52 (inactive),0.85,1.74,inactive,–,–,–,–,–,–
CC(=NNC(=O)c1cccc(S(=O)(=O)N2CCOCC2)c1)c1cc(Cl)ccc1O,inactive,2.09 µM (active),1.48 µM (active),–,–,–,–,–,–,–,–,–,–,–,–
Cn1c(-c2ccccc2C(F)(F)F)nnc1C12CCC(c3noc(C4CC(F)(F)C4)n3)(CC1)CC2,inactive,inactive,inactive,inactive,inactive,1.42 (inactive),1.05,1.41,–,–,–,–,–,–,–
C[C@H]1[C@H](C)CC[C@]2(C(=O)O)CC[C@]3(C)C(=CC[C@@H]4[C@@]5(C)CC[C@H](O)C(C)(C)[C@@H]5CC[C@]43C)[C@H]12,inactive,inactive,inactive,–,inactive,0.556 (inactive),0.879,0.501,–,–,–,–,–,–,–
C[C@]12CCC3[C@@H](CC[C@H]4NC(=O)C=C[C@]34C)[C@@H]1CC[C@@H]2C(=O)Nc1cc(C(F)(F)F)ccc1C(F)(F)F (stereo partly drawn),inactive,inactive,inactive,inactive,inactive,-1.09 (inactive),-1.05,-1.07,inactive,–,–,–,–,–,–
CCOc1cc(/C=C2/C(=O)N(c3ccccc3)N=C2C)cc(Cl)c1OCC(=O)OC,inactive,inactive,inactive,inactive,inactive,1.36 (inactive),1.44,0.891,–,–,–,–,–,–,–
COc1ccc(C(=O)N2CCN(c3ccc4c(c3)CCC(=O)N4)CC2)cc1OC,inactive,inactive,inactive,inactive,inactive,-0.238 (inactive),0.0272,0.0147,inactive,–,–,–,–,–,–
O=c1[nH]nc2c3c(cccc13)NC(CN1Cc3ccccc3C1)=N2,inactive,20.9 µM (active),18.6 µM (active),inactive,inactive,-0.263 (inactive),-0.113,-0.251,inactive,–,–,–,–,–,–
COc1cc(OCc2cccc(-c3ccccc3)c2C)cc(OC)c1CN1CCCC[C@H]1C(=O)O,inactive,inactive,inactive,inactive,inactive,-0.024 (inactive),-0.135,-0.37,–,–,–,–,–,–,–
CC(C)(O)[C@H]1CC[C@@](C)([C@H]2[C@@H](O)C[C@@]3(C)[C@@H]4C[C@H](O[C@@H]5O[C@H](CO)[C@@H](O)[C@H](O)[C@H]5O)[C@H]5C(C)(C)[C@@H](O[C@@H]6OC[C@@H](O)[C@H](O)[C@H]6O)CC[C@@]56C[C@@]46CC[C@]23C)O1,inactive,inactive,inactive,inactive,inactive,-0.0384 (inactive),1.82,1.68,–,–,–,–,–,–,–
COc1ccc(CNC(=O)c2cc(-c3cncc(Cl)c3)cnc2-c2ccccn2)nc1OC,inactive,inactive,inactive,inactive,inactive,0.765 (inactive),0.872,1.32,–,–,–,–,–,–,–
CC[C@H]1OC(=O)[C@H](C)C(=O)[C@H](C)[C@@H](O[C@H]2O[C@H](C)C[C@H](N(C)C)[C@H]2O)[C@](C)(OC)C[C@@H](C)C(=O)[C@H](C)[C@H]2N(CCCCn3cnc(-c4cccnc4)c3)C(=O)O[C@]12C,inactive,inactive,inactive,inactive,inactive,0.729 (inactive),0.267,-0.0116,–,–,–,–,–,–,–
CCCNC(=O)[C@H]1O[C@@H]1C(=O)N[C@H](C(=O)N1CCC[C@H]1C(=O)OC)C(C)CC (stereo partly drawn),inactive,6.61 µM (active),7.42 µM (active),inactive,inactive,0.833 (inactive),0.0577,0.0351,–,–,–,–,–,–,–
COc1ccccc1C(=O)Nc1cc2c(cc1N1CCCCC1)n(C)c(=O)n2C,inactive,inactive,inactive,inactive,inactive,1.08 (inactive),0.729,0.646,–,–,–,–,–,–,–
COc1cc2nccc(Oc3ccc(NC(=O)c4cn(C(C)C)c(=O)n(-c5ccc(F)cc5)c4=O)cc3F)c2cc1OC,inactive,inactive,inactive,inactive,inactive,-0.766 (inactive),-0.766,-0.777,–,–,–,–,–,–,–

SMILES,Potency [1],Potency [2],Potency [3],Potency [4],Potency [5],Z-AUC [6],"Z-AUC [6, 8]",Z-AUC ([6]; measured here: PEO4 Z-AUC),Potency [7],"activity change, negative = inhibition [1]",outcome [2],outcome [3],outcome [4],outcome [5],Potency [6]
COC(=O)/C=C/C(=O)OC,inactive,inactive,inactive,inactive,inactive,-0.0504 (inactive),0.852,0.675,–,–,–,–,–,–,–
Cc1c(Cl)cccc1S(=O)(=O)Nc1nc(CCN2CCOCC2=O)cs1,inactive,inactive,inactive,inactive,inactive,0.943 (inactive),0.512,0.46,–,–,–,–,–,–,–
COc1cc2c(cc1OC)CN(CCc1ccc(-n3nnc(-c4cc(OC)c(OC)cc4NC(=O)c4cc(=O)c5ccccc5o4)n3)cc1)CC2,–,–,–,–,–,2.8 (inactive),2.17,2.67,–,-5.16% [at 0.314 µM] (inactive),inactive [at 0.588 µM],inactive [at 0.588 µM],inactive [at 0.4 µM],inactive [at 0.409 µM],–
CC(C)(C)C(=O)N1N=CC[C@H]1c1ccccc1,inactive,inactive,inactive,inactive,inactive,-0.69 (inactive),-0.909,-0.663,–,–,–,–,–,–,–
CC1=NN(c2ccc(C(=O)O)cc2)C(=O)/C1=C/c1ccc(-c2cc(C)c(C)cc2[N+](=O)[O-])o1,inactive,inactive,inactive,inactive,inactive,0.0308 (inactive),0.127,-0.0936,–,–,–,–,–,–,–
CC(C)(O)CS(=O)(=O)Nc1ccc2c(c1)CCN(C(=O)COc1cccnc1)C2,inactive,0.0372 µM (active),0.0332 µM (active),inactive,inactive,-2.38 (inactive),-2.73,-2.65,–,–,–,–,–,–,–
CC(C)n1c(=O)cc(N[C@@H](C)c2ccccc2)[nH]c1=O,inactive,inactive,inactive,inactive,inactive,-0.0266 (inactive),0.859,1.05,–,–,–,–,–,–,–
Nc1nccc2c1ncn2[C@@H]1C=C(CO)[C@@H](O)[C@H]1O,inactive,0.209 µM (active),0.148 µM (active),inactive,inactive,-0.397 (inactive),-0.938,-1.07,–,–,–,–,–,–,–
C[C@]12CC[C@H](O)CC1=CC[C@@H]1[C@@H]2CC[C@]2(C)C(c3cccnc3)=CC[C@@H]12,inactive,inactive,inactive,inactive,inactive,0.978 (inactive),0.324,0.672,–,–,–,–,–,–,–
Cn1cc(-c2nc(N[C@@H]3CCCC[C@@H]3N)c(F)c3c2C(=O)NC3)cn1,–,0.662 µM (active),0.59 µM (active),–,–,0.172 (inactive),0.884,0.422,–,-16.3% [at 5.1 µM] (inactive),–,–,inactive [at 4.49 µM],inactive [at 4.52 µM],–
O=C(NO)c1cnc(N2C[C@H]3C[C@@H]2CN3c2cc(C(F)(F)F)ccn2)nc1,4.66 µM (active),2.95 µM (active),2.95 µM (active),inactive,inactive,-1 (inactive),-1.23,-1.32,–,–,–,–,–,–,–
COc1cccc(-c2c(C)n(Cc3c(F)cccc3C(F)(F)F)c(=O)n(C[C@H](NCCCC(=O)O)c3ccccc3)c2=O)c1F,inactive,inactive,inactive,inactive,inactive,1.28 (inactive) and 1.27 (inactive),0.714 and 0.439,0.863 and 0.647,–,–,–,–,–,–,–
C[C@H]1CNC(=O)c2cnn3ccc(nc23)N[C@H](C)c2cc(F)ccc2O1,1.17 µM (active),1.48 µM (active),1.18 µM (active),inactive,inactive,–,-2.09,-2.06,–,–,–,–,–,–,1.55 µM (active)
Cc1ccc(NS(=O)(=O)c2ccc3c(c2)C2C=CCC2C(c2ccc(C(=O)O)cc2)N3)cc1C (stereo not drawn),inactive,inactive,inactive,inactive,22.7 µM (active),-0.665 (inactive),-0.264,-0.866,–,–,–,–,–,–,–
[2H]c1nc(C)nc([2H])c1-c1cc(NC[C@@H](C)c2cccc3c(C(=O)NC)ccnc23)ncn1,inactive,inactive,inactive,inactive,inactive,1.38 (inactive),1.26,1.18,–,–,–,–,–,–,–
CNCCn1c(=O)c2cc(OC)c(OC)cc2c2cnc3cc4c(cc3c21)OCO4,–,0.0096 µM (active),0.006 µM (active),–,–,–,-3.24,-2.15,–,-8.45% [at 8.44 µM] (inactive),–,–,inactive [at 9.52 µM],inactive [at 9.73 µM],0.0071 µM (active)
CCc1cc2c(c(OCC(F)(F)F)c(C(=O)NC3CCN(C(=O)CO)CC3)n2C)c(=O)n1CC(=O)c1ccccc1,inactive,inactive,inactive,inactive,inactive,-1.12 (inactive),-0.345,0.581,–,–,–,–,–,–,–
